The panel holds about 79,000 compounds, 15% with a hit somewhere; the sample as a whole holds those more often. Activity calls are given as the source filed them. No stated cut-off is given here; in the data, active means growth inhibition above about 70%; inactive means the rest.
How the values were obtained:
[1] = NCI Yeast Anticancer Drug Screen. Data for the rad52 strain (AID 147);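 further: 0% = growth of vehicle-treated control cultures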; conditions: S. cerevisiae rad52 mutant growth inhibition, hits give high values
In short: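 Compounds are applied to a genetically defined yeast strain lacking normal DNA damage repair, and inhibition of growth is expressed relative to cultures given vehicle only.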

[2] = NCI Yeast Anticancer Drug Screen. Data for the wt1 strain (AID 149);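 further: 0% = growth of vehicle-treated wt1 cultures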; conditions: S. cerevisiae wt1 strain (SPY 50644) growth inhibition, hits give high values
In short: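 wt1 strain grown with compound or vehicle; inhibition taken from the growth difference.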

[3] = NCI Yeast Anticancer Drug Screen. Data for the rad50EPP+ strain (AID 151);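 further: 0% = growth of vehicle-treated control cultures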; conditions: S. cerevisiae rad50 mutant strain, hits give high values
In short: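 Compounds were applied to the rad50EPP+ yeast strain, which bears a defined DNA repair alteration, and growth inhibition was determined relative to vehicle-treated cultures.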

[4] = NCI Yeast Anticancer Drug Screen. Data for the mgt1 strain (AID 153); conditions: S. cerevisiae mgt1 mutant growth inhibition, hits give high values
In short: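 Strain: mgt1 yeast, one of a set carrying defined DNA damage repair or cell cycle control alterations. Compound-treated growth compared with vehicle.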

[5] = NCI Yeast Anticancer Drug Screen. Data for the rad50 strain (AID 155);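 further: 0% = growth of vehicle-only cultures of the same strain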; conditions: S. cerevisiae rad50 strain growth inhibition, hits give high values
In short: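 DNA repair mutant yeast, compound exposure, growth read-out; inhibition is taken relative to vehicle.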

[6] = NCI Yeast Anticancer Drug Screen. Data for the mec2-1 strain (AID 157); conditions: S. cerevisiae mec2-1 strain, hits give high values
In short: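 Strain: mec2-1 (DNA repair/cell cycle alteration). Compound exposure, then growth measured; inhibition expressed relative to vehicle.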

[7] = NCI Yeast Anticancer Drug Screen. Data for the rad14 strain (AID 159);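 further: 0% = growth of vehicle-treated control cultures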; conditions: S. cerevisiae rad14 strain growth inhibition, hits give high values
In short: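 DNA repair-defective yeast, compound-exposed; % growth inhibition derived by comparison with vehicle-treated controls.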

[8] = NCI Yeast Anticancer Drug Screen. Data for the sgs1 mgt1 strain (AID 161);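 further: 0% = growth of cultures given vehicle only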; conditions: S. cerevisiae sgs1 mgt1 strain, hits give high values
In short: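 Test agents were incubated with a DNA-repair-mutant yeast strain. Growth was then read and compared against vehicle-treated controls.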

[9] = NCI Yeast Anticancer Drug Screen. Data for the CLN2oe strain (AID 163);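 further: 0% = growth of vehicle-only control cultures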; conditions: S. cerevisiae CLN2oe strain, hits give high values
In short: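 Growth of a genetically modified yeast strain is measured after compound exposure and compared with cultures given vehicle alone.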

[10] = NCI Yeast Anticancer Drug Screen. Data for the cln2 rad14 strain (AID 165);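 further: 0% = growth equal to vehicle treated cultures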; conditions: S. cerevisiae cln2 rad14 strain, hits give high values
In short: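 Compounds are applied to the cln2 rad14 yeast strain, and growth is then compared with that of vehicle-treated cultures to give inhibition.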

[11] = NCI Yeast Anticancer Drug Screen. Data for the bub3 strain (AID 167); conditions: S. cerevisiae bub3 mutant strain, hits give high values
In short: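 In this screen, a yeast mutant lacking normal mitotic checkpoint function is challenged with compound. Relative growth versus vehicle gives the inhibition value.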

[12] = NCI Yeast Anticancer Drug Screen. Data for the wt2 strain (AID 169);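 further: 0% = growth of vehicle-treated yeast cultures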; conditions: S. cerevisiae wt2 strain growth inhibition, hits give high values
In short: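 This strain belongs to a panel of yeast strains with defined genetic alterations in DNA damage repair or cell cycle control. Compounds are applied, and growth inhibition is measured against vehicle-treated cultures.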

[13] = NCI Yeast Anticancer Drug Screen. Data for the mlh1 strain (AID 171);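 further: 0% = growth of vehicle-treated control cultures of the same strain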; conditions: S. cerevisiae mlh1 strain growth inhibition, hits give high values
In short: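 Growth of the mutant yeast strain after compound exposure, expressed as inhibition relative to vehicle-only controls.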

[14] = NCI Yeast Anticancer Drug Screen. Data for the sgs1 strain (AID 173);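 further: 0% = growth of vehicle-only control cultures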; conditions: S. cerevisiae sgs1 mutant, hits give high values
In short: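 Growth of a yeast strain bearing a defined genetic alteration is measured after compound treatment. Inhibition is expressed relative to vehicle-only controls.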

[15] = NCI Yeast Anticancer Drug Screen. Data for the mlh1 rad18 strain (AID 175); conditions: S. cerevisiae mlh1 rad18 strain growth inhibition, hits give high values
In short: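 Read-out is yeast growth inhibition, calculated against vehicle-only controls. The compound was applied to a strain engineered with DNA damage repair alterations.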

[16] = NCI Yeast Anticancer Drug Screen. Data for the rad18 strain (AID 177); conditions: S. cerevisiae rad18 mutant growth inhibition, hits give high values
In short: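 Growth of the mutant yeast strain after compound exposure, normalised to vehicle-only cultures.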

[17] = at 5.0 µM (retest, dose inferred, filed as 0.5)
[18] = at 50.0 µM (retest, dose inferred, filed as 5.0)

Measured: growth inhibition

O=S(=O)(NNc1ccccc1)c1ccccc1
inactive: [1]; at 1.2 µM -1% | [1]; at 3.7 µM 4% | [1]; at 11.0 µM 15% | [1]; at 33.0 µM 62% | [2]; at 1.2 µM -1% | [2]; at 3.7 µM -1% | [2]; at 11.0 µM 4% | [2]; at 33.0 µM 11% | [2]; at 100.0 µM 45% | [3]; at 1.2 µM -1% | [3]; at 3.7 µM 1% | [3]; at 11.0 µM 14% | [4]; at 1.2 µM -3% | [4]; at 3.7 µM -1% | [4]; at 11.0 µM 8% | [4]; at 33.0 µM 14% | [5]; at 1.2 µM 4% | [5]; at 3.7 µM 18% | [5]; [17] -20% | [5]; at 11.0 µM 27% | [5]; at 33.0 µM 60% | [5]; [18] 16% | [6]; at 1.2 µM -6% | [6]; at 3.7 µM -5% | [6]; [17] -12% | [6]; at 11.0 µM -3% | [6]; at 33.0 µM 26% | [6]; [18] 15% | [6]; at 50.0 µM 19.1% | [7]; at 1.2 µM -2% | [7]; at 3.7 µM 3% | [7]; at 11.0 µM 8% | [7]; at 33.0 µM 18% | [7]; at 100.0 µM 44% | [8]; [17] 0% | [8]; [18] 9% | [8]; at 50.0 µM 36.6% | [9]; at 1.2 µM 0% | [9]; at 3.7 µM -1% | [9]; at 11.0 µM 5% | [9]; at 33.0 µM 34% | [10]; [17] -44% | [10]; [18] -3% | [10]; at 50.0 µM 16.1% | [11]; at 1.2 µM -4% | [11]; at 3.7 µM -7% | [11]; [17] -4% | [11]; at 11.0 µM 1% | [11]; at 33.0 µM 45% | [11]; [18] 23% | [11]; at 50.0 µM 11.7% | [12]; at 1.2 µM -2% | [12]; at 3.7 µM -1% | [12]; at 11.0 µM 2% | [12]; at 33.0 µM 16% | [12]; at 100.0 µM 67% | [13]; at 1.2 µM -5% | [13]; at 3.7 µM -3% | [13]; at 11.0 µM -2% | [13]; at 33.0 µM 14% | [14]; at 1.2 µM -1% | [14]; at 3.7 µM -1% | [14]; at 11.0 µM 6% | [14]; at 33.0 µM 34% | [15]; [17] -25% | [15]; [18] 51% | [15]; at 50.0 µM 54.5% | [16]; at 1.2 µM -1% | [16]; at 3.7 µM 3% | [16]; at 11.0 µM 22% | [16]; at 33.0 µM 47%
active: [1]; at 100.0 µM 97% | [3]; at 33.0 µM 71% | [3]; at 100.0 µM 94% | [4]; at 100.0 µM 82% | [5]; at 50.0 µM 73.5% | [5]; at 100.0 µM 95% | [6]; at 100.0 µM 92% | [9]; at 100.0 µM 85% | [11]; at 100.0 µM 93% | [13]; at 100.0 µM 74% | [14]; at 100.0 µM 90% | [16]; at 100.0 µM 91%

O=C1CC(C(O)(C(F)(F)F)C(F)(F)Cl)CCC1C(O)(C(F)(F)F)C(F)(F)Cl (stereo not drawn)
inactive: [1]; at 1.2 µM 54% | [1]; at 3.7 µM 46% | [2]; at 1.2 µM 32% | [2]; at 3.7 µM 44% | [2]; at 11.0 µM 68% | [3]; at 1.2 µM 12% | [3]; at 3.7 µM 24% | [3]; at 11.0 µM 38% | [3]; at 33.0 µM 46% | [3]; at 100.0 µM 41% | [4]; at 1.2 µM 60% | [4]; at 3.7 µM 65% | [5]; at 1.2 µM 45% | [5]; at 3.7 µM 33% | [5]; [17] 29% | [5]; at 11.0 µM 57% | [6]; at 1.2 µM 67% | [6]; at 3.7 µM 56% | [6]; [17] 35% | [7]; at 1.2 µM 66% | [7]; at 3.7 µM 50% | [8]; [17] 49% | [10]; [17] 44% | [11]; at 1.2 µM 60% | [11]; at 3.7 µM 45% | [11]; [17] 2%
active: [1]; at 11.0 µM 72% | [1]; at 33.0 µM 93% | [1]; at 100.0 µM 97% | [2]; at 33.0 µM 91% | [2]; at 100.0 µM 97% | [4]; at 11.0 µM 87% | [4]; at 33.0 µM 94% | [4]; at 100.0 µM 97% | [5]; at 33.0 µM 91% | [5]; [18] 96% | [5]; at 50.0 µM 99.1% | [5]; at 100.0 µM 97% | [6]; at 11.0 µM 84% | [6]; at 33.0 µM 96% | [6]; [18] 96% | [6]; at 50.0 µM 99.5% | [6]; at 100.0 µM 98% | [7]; at 11.0 µM 85% | [7]; at 33.0 µM 97% | [7]; at 100.0 µM 99% | [8]; [18] 96% | [8]; at 50.0 µM 99.5% | [9]; at 1.2 µM 75% | [9]; at 3.7 µM 77% | [9]; at 11.0 µM 89% | [9]; at 33.0 µM 95% | [9]; at 100.0 µM 95% | [10]; [18] 96% | [10]; at 50.0 µM 99.2% | [11]; at 11.0 µM 76% | [11]; at 33.0 µM 95% | [11]; [18] 97% | [11]; at 50.0 µM 99.4% | [11]; at 100.0 µM 97%

Reference: PubChem BioAssay (NCI)
